Reference: PubChem BioAssay (NCI)
Compounds without any hit were thinned out: in the full panel of roughly 79,000, 15% have a hit. Values without a mark were called inactive. Activity calls are given as the source filed them. Cut-off read from the data, not from the text of the source: active = growth inhibition above about 70%; inactive = the rest.

Key:
[1] = NCI Yeast Anticancer Drug Screen. Data for the rad50 strain (AID 155);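 note: 0% = growth of vehicle-only cultures of the same strain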; settings: S. cerevisiae rad50 strain growth inhibition, hits give high values
Summary of the method: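 Compounds were tested on a yeast strain with an engineered DNA damage repair alteration; the reported value is growth inhibition normalised to vehicle treatment.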

[2] = NCI Yeast Anticancer Drug Screen. Data for the mec2-1 strain (AID 157); settings: S. cerevisiae mec2-1 strain, hits give high values
Summary of the method: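 Vehicle-treated cultures served as reference for growth inhibition of compound-exposed mec2-1 yeast.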

[3] = NCI Yeast Anticancer Drug Screen. Data for the sgs1 mgt1 strain (AID 161);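 note: 0% = growth of cultures given vehicle only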; settings: S. cerevisiae sgs1 mgt1 strain, hits give high values
Summary of the method: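 Test agents were incubated with a DNA-repair-mutant yeast strain. Growth was then read and compared against vehicle-treated controls.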

[4] = NCI Yeast Anticancer Drug Screen. Data for the cln2 rad14 strain (AID 165);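 note: 0% = growth equal to vehicle treated cultures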; settings: S. cerevisiae cln2 rad14 strain, hits give high values
Summary of the method: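 Each compound was tested on cln2 rad14 yeast. Inhibition of growth was calculated against vehicle-exposed controls.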

[5] = NCI Yeast Anticancer Drug Screen. Data for the bub3 strain (AID 167); settings: S. cerevisiae bub3 mutant strain, hits give high values
Summary of the method: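 Growth of a checkpoint-deficient yeast mutant is measured after compound exposure. Values represent inhibition relative to vehicle.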

[6] = NCI Yeast Anticancer Drug Screen. Data for the mlh1 rad18 strain (AID 175); settings: S. cerevisiae mlh1 rad18 strain growth inhibition, hits give high values
Summary of the method: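 Vehicle-treated cultures served as the reference for growth inhibition in a yeast strain carrying DNA damage repair alterations exposed to each compound.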

[7] = at 5.0 µM (retest, dose inferred, filed as 0.5)
[8] = at 50.0 µM (retest, dose inferred, filed as 5.0)

SMILES	growth inhibition [1, 7]	growth inhibition [1, 8]	growth inhibition ([1]; at 50.0 µM)	growth inhibition [2, 7]	growth inhibition [2, 8]	growth inhibition ([2]; at 50.0 µM)	growth inhibition [3, 7]	growth inhibition [3, 8]	growth inhibition ([3]; at 50.0 µM)	growth inhibition [4, 7]	growth inhibition [4, 8]	growth inhibition ([4]; at 50.0 µM)	growth inhibition [5, 7]	growth inhibition [5, 8]	growth inhibition ([5]; at 50.0 µM)	growth inhibition [6, 7]	growth inhibition [6, 8]	growth inhibition ([6]; at 50.0 µM)
CCCCCCCCCCCCSC(=N)N	86% (active)	98% (active)	51.3%	21%	99% (active)	99% (active)	84% (active)	98% (active)	46.5%	20%	98% (active)	97.2% (active)	72% (active)	95% (active)	98.7% (active)	49%	99% (active)	64.2%
Nc1ccc(-c2ccc(N)c(S(=O)(=O)O)c2)cc1S(=O)(=O)O	4%	2%	-11.9%	4%	12%	-9%	5%	3%	7.85%	9%	24%	49%	6%	15%	33.2%	13%	6%	-21.8%
CCOC(=O)c1cc(CC)sc1NC(=O)CC(C)=O	42%	58%	46%	35%	53%	17.9%	42%	56%	57.2%	38%	44%	59.5%	44%	78% (active)	70.8% (active)	46%	71% (active)	61.1%
O=[N+]([O-])c1ccc([I+]c2ccccc2)cc1	86% (active)	96% (active)	82.8% (active)	40%	95% (active)	86% (active)	77% (active)	96% (active)	87.2% (active)	30%	87% (active)	82.9% (active)	61%	96% (active)	88.2% (active)	82% (active)	95% (active)	
Cc1cc(C)c([I+]c2c(C)cc(C)cc2C)c(C)c1	10%	95% (active)	57.8%	20%	97% (active)	73.4% (active)	9%	95% (active)	60.6%	16%	97% (active)	56.6%	52%	98% (active)	60%	16%	72% (active)	71% (active)
COC1=CC(=O)c2c(O)c3c(c(O)c2C1=O)CC(C)(O)OC3 (stereo not given)	87% (active)	92% (active)	78% (active)	62%	87% (active)	68.8%	89% (active)	92% (active)	80.2% (active)	21%	45%	47.9%	51%	73% (active)	74.6% (active)	89% (active)	97% (active)	82.7% (active)
O=C1/C(=C/c2ccccc2)CCC/C1=C\c1ccccc1	27%	60%	83.8% (active)	29%	77% (active)	86.6% (active)	36%	72% (active)	82.3% (active)	21%	52%	80.3% (active)	41%	69%	84.8% (active)	58%	76% (active)	
NC1=C(Br)C(=O)c2ncccc2C1=O	56%	94% (active)	87.7% (active)	19%	86% (active)	91.5% (active)	34%	93% (active)	91.5% (active)	18%	90% (active)	90% (active)	9%	83% (active)	90.3% (active)	50%	95% (active)	
S=C1NC2=C(COc3ccccc32)C(c2ccc(Cl)cc2)N1 (stereo not given)	59%	97% (active)	89.6% (active)	70% (active)	98% (active)	92.5% (active)	85% (active)	98% (active)	92.5% (active)	69%	97% (active)	90.5% (active)	92% (active)	98% (active)	90.8% (active)	86% (active)	97% (active)	83.1% (active)
Cc1c2c(c(C)c3c[n+](C)ccc13)Oc1ccccc1O2	18%	24%	25.4%	12%	19%	61.6%	11%	21%	80.5% (active)	17%	20%	62.1%	28%	31%	85.6% (active)	24%	15%	-20.6%
NC(=S)N/N=C\c1nccc2c(C(F)(F)F)cccc12	-4%	96% (active)	89% (active)	2%	96% (active)	91.4% (active)	6%	96% (active)	90.5% (active)	-10%	94% (active)	88.2% (active)	-5%	95% (active)	89.7% (active)	7%	95% (active)	89.2% (active)
CC1=CC(=O)C=CC1(C)C(Cl)(Cl)Cl (stereo not given)	-16%	-24%	-3.05%	-15%	-12%	-1.55%	0%	-6%	-11.6%	-44%	-10%	44.3%	-6%	2%	-0.65%	-10%	-22%	1%
CCCCCCCCCCCCCCCC[N+]1(C)CCCC1c1cccnc1 (stereo not given)	93% (active)	99% (active)	14.3%	90% (active)	99% (active)	55.5%	99% (active)	99% (active)	40.8%	70% (active)	99% (active)	1.5%	96% (active)	99% (active)	99% (active)	89% (active)	99% (active)	68.8%
CCC[CH2][Sn]1([CH2]CCC)[O]C2C(CO)OC(n3ccc(N)nc3=O)C2[O]1 (stereo not given)	46%	97% (active)	86.8% (active)	48%	98% (active)	89.7% (active)	83% (active)	99% (active)	88.5% (active)	71% (active)	99% (active)	83.6% (active)	89% (active)	99% (active)	87.3% (active)	26%	96% (active)	84.2% (active)
O=C(Cc1ccccc1)C(F)(F)F	10%	70% (active)	-8.45%	3%	15%	1.95%	4%	20%	42.2%	4%	2%	-15.6%	2%	19%	-7.95%	0%	18%	58.8%
Nc1cccc2cccc([N+](=O)[O-])c12	-142%	-39%	10.8%	-47%	-40%	11.4%	-52%	1%	16%	-63%	-10%	62%	-74%	-86%	-19.9%			
CCOC(=O)COc1cc(-c2ccccc2F)nc2cc3c(cc12)OCO3	9%	24%	14.7%	4%	6%	15.1%	-16%	-9%	47.2%	8%	15%	23.6%	-29%	36%	65.8%	12%	26%	17.6%
O=C1C=CC(=O)c2c(O)c(CO)c(CO)c(O)c21	28%	95% (active)	75.4% (active)	27%	96% (active)	84.4% (active)	28%	94% (active)	51%	24%	84% (active)	15.5%	40%	98% (active)	74.2% (active)	30%	96% (active)	
C=CCO/N=C/c1cc(NC(=S)c2ccoc2C)ccc1Cl	13%	86% (active)	83.9% (active)	6%	86% (active)	85.5% (active)	1%	85% (active)	83.2% (active)	-11%	80% (active)	84.3% (active)	-4%	90% (active)	80.4% (active)	4%	91% (active)	76.7% (active)
O=C(/C=C/C(Cl)(Cl)Cl)Nc1ccc(Cl)cc1	-6%	16%	71.8% (active)	42%	21%	85% (active)	-4%	43%	81% (active)	25%	8%	77.5% (active)	9%	3%	75.9% (active)			
